SMILES strings stand for the structures. “And” between values parts separate entries of the source, which are not always exact repeats. Equal values may be shown once. Results filed as inconclusive are left out. The source holds several records for some structures; these can differ, active in one and inactive in another. The source made the active and inactive calls. Unless noted, calls follow the shape of the full dose curve.

Assay [1] is described as follows: Primary qHTS for Huh7 cytotoxicity: counterscreen for inhibitors of MERS-S pseudotyped particle cell entry (AID 1479147). Conditions: outcome: dose series up to 57.1 µM unless noted. For orientation: In qHTS, concentration-response curves come from the screen itself.
The nature of assay [2]: Primary qHTS for inhibitors of MERS-S pseudo-typed particle cell entry (AID 1479149). Also: nearly all actives have a fitted effect of over 60% in size. As to activity change, negative = inhibition: % is scaled to controls: 0 for no effect and ±100 for the full control effect. Conditions: outcome: dose series up to 57.1 µM unless noted.
Assay [3] in a line: Primary qHTS for Vero E6 cytotoxicity: counterscreen for inhibitors of SARS-S pseudo-typed particle cell entry (AID 1479150). Conditions: outcome: dose series up to 57.1 µM unless noted.
Assay [4] is described as follows: Cytotoxicity counterscreen for inhibitors of SARS-CoV-2 cell entry (AID 1645845). Also: nearly all actives have a fitted effect of over 50% in size. Conditions: outcome: dose series up to 57.1 µM unless noted. Put shortly:
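Counterscreen run in the same HEK293-ACE2 line as the pseudotyped-particle entry assay, without particles. Viability after 48 h at 37 C was read as ATP luminescence, scaled between cell-containing and cell-free wells.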

Assay [5] is described as follows: Primary qHTS to identify inhibitors of SARS-CoV-2 cell entry (AID 1645846). Also: nearly all actives have a fitted effect of over 45% in size. Also: potency is read from the fitted curve at half-maximal effect. Conditions: SARS-CoV-2 pseudovirus cell entry assay, luminescence; activity change, negative = inhibition: at 57.1 µM (top of the series) unless noted. Put shortly:
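HEK293 cells stably expressing human ACE2, pre-treated 1 h with compound, then infected with MLV particles pseudotyped with Wuhan-Hu-1 spike (C-terminal 19-aa truncation). Luciferase luminescence after 48 h at 37 °C, normalised to spike PP and bald PP.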

A short description of assay [6]: Cell Viability - LYMP2-007 (AID 979; active = well fitted curve in the direction sought with a large enough effect; an effect the other way counts as inactive or inconclusive;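 also: potency is read from the fitted curve at half-maximal effect; cells exposed to compound for 24 h before reading; nearly all actives have a fitted effect of over 60% in size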). Summed up: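 Cells are seeded at 2500 per well and rested 5 hr. Compounds are then added over a concentration series for 24 hr at 37 C. CellTiter-Glo is added for 30 min at room temperature before luminescence reading.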
Assay [7] addresses Estrogen receptor (Homo sapiens) (UniProt P03372). Briefly: qHTS assay for small molecule antagonists of estrogen receptor alpha signaling (AID 588513; active = well fitted curve in the direction sought with a large enough effect in the signal ratio, with a control signal flat, not every such curve was filed as active; the % refers to the signal ratio; also: % is scaled to controls: 0 for no effect and ±100 for the full control effect). Summed up:
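ER-alpha-UAS-bla GripTite HEK 293 cells in 2% charcoal/dextran-treated FBS medium; compounds titrated (1:2, duplicate), then stimulated with 0.5 nM 17-beta-estradiol for 18 h at 37C. CCF4 beta-lactamase fluorescence; Hill-fit IC50 and efficacy.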

Assay [8] concerns the target Glucocorticoid receptor (Homo sapiens) (UniProt P04150). The assay is described as follows: qHTS assay for small molecule agonists of glucocorticoid receptor signaling (AID 588532; active = well fitted curve in the direction sought with a large enough effect in the signal ratio, with a control signal flat; the % refers to the signal ratio;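 also: 100% = dexamethasone at 0.1 µM and 0% = DMSO only wells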). To be noted: HeLa MMTV-bla, beta-lactamase ratio, agonist, 18 h; stronger effect = higher value; percent of dexamethasone control, DMSO zero. Put shortly: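 MMTV-bla HeLa beta-lactamase reporter cells in 1% charcoal/dextran FBS medium, compounds up to 92 uM for 18 h at 37 C, CCF4 readout; normalized to 0.1 uM dexamethasone (100%), EC50 and efficacy from Hill fits.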

Assay [9] concerns the target Peroxisome proliferator-activated receptor delta (Homo sapiens) (UniProt Q03181). Briefly: qHTS assay for small molecule agonists of peroxisome proliferator-activated receptor delta signaling (AID 588534).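 Also: 0% = DMSO basal wells and 100% = positive control agonist at 10 µM.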 Summed up:
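Agonist-mode qHTS; reporter cells, 5 hrs 37 C pre-incubation; compound titration, 18 hrs 37 C; CCF4 dye, 2 hrs RT; fluorescence read. EC50/efficacy via Hill fit.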

The target in assay [10] is Peroxisome proliferator-activated receptor gamma (Homo sapiens) (UniProt P37231). The assay is described as follows: qHTS assay for small molecule antagonists of peroxisome proliferator-activated receptor gamma signaling (AID 588537; active = well fitted inhibition curve with a large enough effect in the signal ratio, with a control signal flat, not every such curve was filed as active; the % refers to the signal ratio;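 also: reporter cells co-stimulated with 50 nM rosiglitazone agonist during compound treatment; % of control where 0% means no effect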). Put shortly: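 Fluorescence at 460 and 530 nm (405 nm excitation) reported beta-lactamase cleavage of CCF4 after 2 h room-temperature loading. HEK293 reporter cells in 1% charcoal/dextran-treated FBS had received compound and rosiglitazone for 16 h.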
Sequence of Peroxisome proliferator-activated receptor gamma (Homo sapiens) (P37231 whole entry, looked up): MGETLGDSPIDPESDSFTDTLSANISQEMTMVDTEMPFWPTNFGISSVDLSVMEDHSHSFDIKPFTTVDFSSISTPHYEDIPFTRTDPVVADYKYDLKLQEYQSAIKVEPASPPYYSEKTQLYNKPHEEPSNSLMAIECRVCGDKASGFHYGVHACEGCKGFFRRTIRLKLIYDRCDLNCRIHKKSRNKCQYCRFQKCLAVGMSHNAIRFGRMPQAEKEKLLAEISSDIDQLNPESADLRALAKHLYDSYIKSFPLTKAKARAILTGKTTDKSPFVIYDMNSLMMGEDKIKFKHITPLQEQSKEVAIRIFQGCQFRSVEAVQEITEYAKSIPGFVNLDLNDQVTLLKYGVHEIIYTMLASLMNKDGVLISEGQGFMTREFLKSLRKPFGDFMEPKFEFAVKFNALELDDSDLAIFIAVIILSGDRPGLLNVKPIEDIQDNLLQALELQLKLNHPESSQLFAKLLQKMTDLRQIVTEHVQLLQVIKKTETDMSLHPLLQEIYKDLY

Assay [11] addresses Thyroid hormone receptor beta (Homo sapiens) (UniProt P10828). The assay is described as follows: qHTS assay for small molecule antagonists of thyroid hormone receptor beta signaling (AID 588547; active = well fitted inhibition curve with a large enough effect in the signal ratio, with a control signal flat, not every such curve was filed as active; the % refers to the signal ratio;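 also: cells stimulated with 0.4 nM T3 agonist during compound exposure; % is scaled to controls: 0 for no effect and ±100 for the full control effect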). Conditions: TR-UAS-bla HEK293, beta-lactamase ratio, antagonist mode, 18 h. Put shortly:
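TR-UAS-bla GripTite HEK293 cells in 2% charcoal/dextran FBS medium; compounds 0.59 nM to 92 uM with T3 at 0.4nM final, 18 h at 37 C. Beta-lactamase read by CCF4 fluorescence (460/530 nm); Hill fits gave IC50 and efficacy.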

Assay [12] in a line: qHTS assay for small molecule agonists of the antioxidant response element (ARE) signaling pathway (AID 651741; active = well fitted activation curve with a large enough effect in the signal ratio; the % refers to the signal ratio; also: potency is read from the fitted curve at half-maximal effect; as to activation: % of control where 0% means no effect). Summed up:
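Stably integrated ARE-beta-lactamase reporter HepG2 cells; 16 h compound incubation, 37 C; LiveBLAzer FRET substrate 2 h at room temperature; fluorescence intensity.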

Assay [13] can be described thus: qHTS assay for small molecule agonists of the antioxidant response element (ARE) signaling pathway measured by Nrf2-dependant transcriptional activity (AID 720636; active = well fitted curve in the direction sought with a large enough effect in the repeat runs; an effect the other way counts as inactive or inconclusive;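 also: HepG2 cells with an ARE-driven luciferase reporter; % of control where 0% means no effect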). Put shortly:
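Attachment 6 hr at 37 C, then compound versus DMSO vehicle for 16 hr in ARE-luc HepG2 cells (1% dialyzed FBS); luminescence recorded 30 min after ONE-Glo addition at room temperature.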

Assay [14] can be described thus: KB-8-5-11 P-gp reporter qHTS against the NCATS DSHEA and TCM libraries (AID 1919977; active = well fitted curve in the direction sought with a large enough effect; an effect the other way counts as inactive or inconclusive; also: 0% is about no effect). Put shortly: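 P-gp-overexpressing KB-8-5-11 cells were screened in colchicine-free medium at 500 cells/well, as a titration series. Cells were exposed for 72 h at 37C. Viability was read by CellTiter-Glo luminescence after 30 min at room temperature.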
In assay [15] the target is Phospholipid hydroperoxide glutathione peroxidase GPX4 (Homo sapiens) (UniProt P36969). Briefly: Primary qHTS Assay for Inhibitors of Recombinant Selenoprotein Glutathione Peroxidase 4 (GPX4) (AID 1845192; active = well fitted curve in the direction sought with a large enough effect; an effect the other way counts as inactive or inconclusive; also: % is scaled to controls: 0 for no effect and ±100 for the full control effect; nearly all actives have a fitted effect of over 65% in size). Summed up: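 Steps: GPX4 plus compound, 30 min RT; add GR/GSH/NADPH master mix; start with cumene hydroperoxide; read 340/450 nm fluorescence at 0 and 15 min. Finals were 200 nM GPX4, 1 mM GSH, 0.5 mM CHP, 0.5 mM NADPH, 100 nM GR.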
Sequence of Phospholipid hydroperoxide glutathione peroxidase GPX4 (Homo sapiens) (P36969 whole entry, looked up): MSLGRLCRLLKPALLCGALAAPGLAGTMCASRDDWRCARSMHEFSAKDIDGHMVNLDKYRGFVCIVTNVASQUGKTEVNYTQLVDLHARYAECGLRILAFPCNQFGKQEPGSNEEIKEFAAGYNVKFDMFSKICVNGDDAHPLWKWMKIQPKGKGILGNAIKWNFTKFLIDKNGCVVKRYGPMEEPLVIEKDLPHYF

Sequence of Peroxisome proliferator-activated receptor delta (Homo sapiens) (Q03181 whole entry, looked up): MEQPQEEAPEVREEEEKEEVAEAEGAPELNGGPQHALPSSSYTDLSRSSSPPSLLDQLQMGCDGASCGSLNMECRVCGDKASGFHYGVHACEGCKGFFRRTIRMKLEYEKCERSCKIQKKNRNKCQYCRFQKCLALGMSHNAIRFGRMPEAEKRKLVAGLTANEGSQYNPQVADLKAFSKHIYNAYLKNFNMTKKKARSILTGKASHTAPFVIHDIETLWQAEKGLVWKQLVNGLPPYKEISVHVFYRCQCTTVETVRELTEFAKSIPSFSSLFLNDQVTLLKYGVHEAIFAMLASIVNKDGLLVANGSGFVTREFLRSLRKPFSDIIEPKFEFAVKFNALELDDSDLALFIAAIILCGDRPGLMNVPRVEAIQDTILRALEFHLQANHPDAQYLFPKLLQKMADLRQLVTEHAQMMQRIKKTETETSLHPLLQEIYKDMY
Sequence of Estrogen receptor (Homo sapiens) (P03372 whole entry, looked up): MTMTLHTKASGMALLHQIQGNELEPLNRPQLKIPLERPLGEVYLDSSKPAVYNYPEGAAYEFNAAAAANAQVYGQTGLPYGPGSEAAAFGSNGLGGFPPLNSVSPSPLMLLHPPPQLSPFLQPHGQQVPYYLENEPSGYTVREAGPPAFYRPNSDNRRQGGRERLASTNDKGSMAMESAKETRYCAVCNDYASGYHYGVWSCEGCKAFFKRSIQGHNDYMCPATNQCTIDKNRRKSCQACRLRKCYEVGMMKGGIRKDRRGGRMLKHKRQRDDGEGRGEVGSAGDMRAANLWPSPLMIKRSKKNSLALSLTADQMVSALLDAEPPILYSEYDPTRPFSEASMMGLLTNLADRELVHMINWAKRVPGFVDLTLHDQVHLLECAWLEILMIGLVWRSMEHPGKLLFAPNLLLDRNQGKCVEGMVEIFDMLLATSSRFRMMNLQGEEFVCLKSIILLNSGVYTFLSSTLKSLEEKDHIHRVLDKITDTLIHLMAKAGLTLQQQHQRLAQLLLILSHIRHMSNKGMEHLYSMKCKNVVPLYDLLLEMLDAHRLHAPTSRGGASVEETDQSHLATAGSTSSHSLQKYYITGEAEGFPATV
Sequence of Thyroid hormone receptor beta (Homo sapiens) (P10828 whole entry, looked up): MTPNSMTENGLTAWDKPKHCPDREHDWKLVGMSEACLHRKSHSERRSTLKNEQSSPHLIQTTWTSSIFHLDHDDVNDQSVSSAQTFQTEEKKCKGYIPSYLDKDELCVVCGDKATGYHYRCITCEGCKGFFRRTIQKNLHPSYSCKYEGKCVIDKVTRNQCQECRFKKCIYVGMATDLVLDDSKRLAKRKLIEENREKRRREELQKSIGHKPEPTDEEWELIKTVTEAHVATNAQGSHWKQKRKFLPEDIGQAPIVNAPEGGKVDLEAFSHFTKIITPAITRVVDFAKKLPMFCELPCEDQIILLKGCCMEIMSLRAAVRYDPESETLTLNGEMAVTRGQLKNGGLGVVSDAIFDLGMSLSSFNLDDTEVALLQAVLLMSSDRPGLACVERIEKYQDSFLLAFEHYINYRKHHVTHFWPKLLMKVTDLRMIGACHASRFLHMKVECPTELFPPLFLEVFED
Sequence of Glucocorticoid receptor (Homo sapiens) (P04150 whole entry, looked up): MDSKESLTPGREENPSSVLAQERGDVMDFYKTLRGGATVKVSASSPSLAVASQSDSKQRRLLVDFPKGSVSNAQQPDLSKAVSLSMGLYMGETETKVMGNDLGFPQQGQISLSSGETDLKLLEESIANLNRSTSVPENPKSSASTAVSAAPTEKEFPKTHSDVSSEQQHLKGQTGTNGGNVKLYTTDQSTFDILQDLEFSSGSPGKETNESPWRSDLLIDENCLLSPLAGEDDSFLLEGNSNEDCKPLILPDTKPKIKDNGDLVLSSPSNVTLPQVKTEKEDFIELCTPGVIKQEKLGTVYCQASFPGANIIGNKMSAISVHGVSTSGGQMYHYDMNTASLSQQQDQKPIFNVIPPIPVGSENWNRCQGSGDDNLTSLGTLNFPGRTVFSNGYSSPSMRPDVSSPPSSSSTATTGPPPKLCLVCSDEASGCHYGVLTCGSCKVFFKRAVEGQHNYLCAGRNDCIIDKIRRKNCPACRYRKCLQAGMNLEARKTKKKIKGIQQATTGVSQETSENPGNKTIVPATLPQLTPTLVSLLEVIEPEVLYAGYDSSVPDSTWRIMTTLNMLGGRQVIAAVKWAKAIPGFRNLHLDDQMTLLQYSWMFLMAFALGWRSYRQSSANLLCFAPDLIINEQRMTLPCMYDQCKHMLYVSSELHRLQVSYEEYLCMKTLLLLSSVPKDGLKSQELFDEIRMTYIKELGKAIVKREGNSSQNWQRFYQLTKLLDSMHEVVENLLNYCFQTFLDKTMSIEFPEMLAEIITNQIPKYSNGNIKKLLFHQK

`NS(=O)(=O)c1cc2c(cc1Cl)NC(Cc1ccccc1)NS2(=O)=O` (stereo not drawn): the Potency result in [1], in [2], in assay [3] and in [4] was “inactive” throughout. For the same compound, in assay [5], the activity change, negative = inhibition is -16.2%.

For the compound `O=C(O)CC(O)(CC(=O)O)C(=O)O`, the Potency in assay [6] is 50.1 µM (active); in [12], “inactive and 54.5 µM (active)”. Besides, the Potency entry in assay [7], in [10], in assay [1], in [2], in [3] and in assay [4] was “inactive” each time. Moreover, the Potency entry in assay [14] was “inactive”. For the same compound, the activation in assay [8] is 1.56% (inactive). The result in assay [9] and in assay [13] was inactive. Also, the activity change % (negative = inhibition) in assay [11] is -10.8% (inactive) and 10.6% (inactive). For the same compound, the activity change, negative = inhibition in [5] was -17.5%.

Turning to `Cc1ccc(Sc2ccccc2N2CCNCC2)c(C)c1`, the Potency entry in assay [1], in assay [2], in [3] and in assay [4] was “inactive” each time. Besides, the Potency in assay [5] was 22.4 µM (active). For the same compound, the activity change, negative = inhibition in assay [5] is -7.77%.

Turning to `CCCCCCCCCCC(=O)O[C@H]1CC[C@H]2[C@@H]3CCC4=CC(=O)CC[C@]4(C)[C@H]3CC[C@]12C`, the Potency entry in [1], in [2], in [3], in [4], in assay [5] and in [15] was “inactive” throughout.

With `FCOC(C(F)(F)F)C(F)(F)F`, the Potency result in assay [1], in assay [2], in assay [3] and in [4] was “inactive” in each case. Also, the activity change, negative = inhibition in [5] was -16%.

For the compound `OCC=Cc1ccccc1`, the Potency entry in assay [1], in assay [2], in [3], in assay [4] and in [14] was “inactive” throughout. Also, the activity change, negative = inhibition in assay [5] is -22.7%.

In the case of `Cc1ccc([C@@H]2O[C@H](CO)[C@@H](O)[C@H](O)[C@H]2O)cc1Cc1ccc(-c2ccc(F)cc2)s1`, the Potency result in assay [1], in assay [2], in assay [3] and in assay [4] was “inactive” each time. For the same compound, in [5], the Potency is 17.8 µM (active).

Consider `CS(=O)(=O)OCCCNCCCOS(C)(=O)=O`, for which the Potency entry in assay [1], in assay [2], in assay [3] and in assay [4] was “inactive” throughout. In addition, the activity change, negative = inhibition in assay [5] was -19.8%.

On to `CCCCC(F)(F)C1(O)CCC2C(CC(=O)C2CCCCCCC(=O)O)O1` (stereo not drawn), for which the Potency result in [1], in assay [2], in assay [3], in [4] and in assay [5] was “inactive” throughout.

In the case of `O=S(=O)(O)c1ccccc1`, the outcome in [9] was inactive. The Potency entry in assay [1], in [2], in [3] and in [4] was “inactive” in each case. Also, the activity change, negative = inhibition in assay [5] is -15.3%.

For the origin of these results see PubChem BioAssay (NCATS).
